The values that follow come from PubChem BioAssay (NCATS).

Results filed as inconclusive are left out. A number with no mark means an inactive call. Calls of active or inactive are those of the source. Calls follow the shape of the dose curve; as a rule, active = well fitted cell-killing curve with a large enough effect; inconclusive = small, poorly fitted or top-dose-only effect, or effect the other way; inactive = no such curve, though single readings can be large or run the other way.
Potency is read from the fitted curve at half-maximal effect.

A short description of one experiment: Quantitative High-Throughput drug screen in 47 multiple myeloma cell lines against the NCATS MIPE library collection: UTMC2_PLB cell viability assay (AID 1919868). Also: nearly all actives have a fitted effect of over 55% in size.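 As to viability (% of DMSO control): 100% = DMSO-only wells and 0% = media-only wells without cells.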 The settings on record: CellTiter-Glo ATP luminescence, 48 h; viability (% of DMSO control): at 45.8 µM (top of the series) unless noted. Summed up: (§1)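 500 cells/well; MIPE 4.0 drugs pin-transferred; 48 h, 37C, 5% CO2. CellTiter-Glo, 5 min RT, luminescence. Controls: DMSO 100%, media 0%.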
A general note: ATP-based viability assays read luminescence as a measure of living cells.
For the compound `Cc1[nH]c2ccccc2c1CCNCc1ccc(C=CC(=O)NO)cc1`, the Potency was 14.8 nM (active).

On to `Nc1ccccc1NC(=O)c1ccc(CNc2nccc(-c3cccnc3)n2)cc1`, for which the Potency is 833 nM (active).

In the case of `Cc1cn2cc(C(=O)N(C)CCO)cc(N[C@@H]3CCOc4cccc(C)c43)c2n1`, the Potency entry was “inactive”.

Turning to `CCCn1c(=O)c2[nH]c(-c3cnn(Cc4cccc(C(F)(F)F)c4)c3)nc2n(CC)c1=O`, the Potency entry was “inactive”.

For `CNC(=O)c1c(F)cccc1Nc1nc(Nc2cc3c(cc2OC)CCN3C(=O)CN(C)C)nc2[nH]ccc12`, the Potency is 93.5 nM (active).

In the case of `Cc1cc(CN2CCN(c3c(Br)cnc4nc(-c5ccc(N6CCN(C)CC6)cc5)[nH]c34)CC2)no1`, the Potency is 10500 nM (active).

On to `CCCNC(=O)Nc1ccc(Oc2ncnc3cc(OC)c(OC)cc23)cc1Cl`, for which the Potency entry is “inactive”.

`CN[C@H]1CCc2cc(OC)c(OC)c(OC)c2-c2ccc(OC)c(=O)cc21`: the Potency was 9.3 nM (active).

Consider `O=c1[nH]c(=O)n(C2CCCO2)cc1F` (stereo not given), for which the Potency result was “inactive”.

In the case of `Cc1ccc(C(=O)Nc2cccc(C(F)(F)F)c2)cc1-c1ccc2nc(NCCN3CCOCC3)ncc2c1`, the Potency was 5900 nM (active).

The next experiment in a line: Quantitative High-Throughput drug screen in 47 multiple myeloma cell lines against the NCATS MIPE library collection: PE2_PLB cell viability assay (AID 1919869). Also: nearly all actives have a fitted effect of over 35% in size.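 As to viability (% of control): 100% = DMSO-only wells and 0% = cell-free media-only wells.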 As to conditions: PE2_PLB myeloma cells viability, ATP luminescence, 48 h; series mostly up to 45.8 µM. Summed up: as §1
As for `c1ccc2c(CCNc3ccc(Nc4ccncc4)cc3)c[nH]c2c1`, the Potency is 16600 nM (active).

With `O=C(O)c1ccc2c(c1)nc(Nc1cccc(Cl)c1)c1ccncc12`, the Potency is 2640 nM (active).

Consider `O=C(O)Cn1nnc(-c2cc(N3CCC(Oc4cc(F)ccc4Br)CC3)no2)n1`, for which the Potency entry was “inactive”.

For `Cc1[nH]c2ccccc2c1CCNCc1ccc(C=CC(=O)NO)cc1`, the Potency is 93.5 nM (active).

Take `Nc1ccccc1NC(=O)c1ccc(CNc2nccc(-c3cccnc3)n2)cc1`: the Potency was 1320 nM (active).

As to `Cc1cn2cc(C(=O)N(C)CCO)cc(N[C@@H]3CCOc4cccc(C)c43)c2n1`, the Potency result was “inactive”.

In the case of `O=C(O)CCCc1c[nH]c2ccccc12`, the Potency entry was “inactive”.

Consider `CCCn1c(=O)c2[nH]c(-c3cnn(Cc4cccc(C(F)(F)F)c4)c3)nc2n(CC)c1=O`, for which the Potency entry was “inactive”.

As for `O=C(C=Cc1cccnc1)NCCCCC1CCN(C(=O)c2ccccc2)CC1`, the Potency was 13.2 nM (active).

For `CNC(=O)c1c(F)cccc1Nc1nc(Nc2cc3c(cc2OC)CCN3C(=O)CN(C)C)nc2[nH]ccc12`, the Potency is 2640 nM (active).

For the compound `COc1c(N2C[C@@H]3CCCN[C@H]3C2)c(F)cc2c(=O)c(C(=O)O)cn(C3CC3)c12`, the Potency result is “inactive”.

In the case of `CC=C1NC(=O)[C@H]2CSSCCC=C[C@H](CC(=O)N[C@H](C(C)C)C(=O)N2)OC(=O)[C@H](C(C)C)NC1=O`, the Potency was 59 nM (active).

Take `COc1ccc(CC2c3cc(OC)c(OC)cc3CC[N+]2(C)CCC(=O)OCCCCCOC(=O)CC[N+]2(C)CCc3cc(OC)c(OC)cc3C2Cc2ccc(OC)c(OC)c2)cc1OC` (stereo not given): the viability (% of control) was 81% [at 5.15 µM].

`Cc1cc(CN2CCN(c3c(Br)cnc4nc(-c5ccc(N6CCN(C)CC6)cc5)[nH]c34)CC2)no1`: the Potency was 6620 nM (active).

On to `COc1cc(C(=O)N2CCC(N3CCN(C)CC3)CC2)ccc1Nc1ncc2c(n1)N(C)c1ccccc1C(=O)N2C`, for which the Potency is 5260 nM (active).

Turning to `CCCNC(=O)Nc1ccc(Oc2ncnc3cc(OC)c(OC)cc23)cc1Cl`, the Potency entry is “inactive”.

Consider `O=C(O)CO.[NH2-].[NH2-].[Pt+2]`, for which the Potency result is “inactive”.

As to `O=C1CCC[C@@H]2[C@H]3CCC[N+]4([O-])CCC[C@@H](CN12)[C@@H]34` (stereo not given in full), the Potency entry was “inactive”.

As to `CC1(C)CCC(c2ccc(Cl)cc2)=C(CN2CCN(c3ccc(C(=O)NS(=O)(=O)c4ccc(N[C@H](CCN5CCOCC5)CSc5ccccc5)c(S(=O)(=O)C(F)(F)F)c4)cc3)CC2)C1`, the Potency was 2640 nM (active).

For `O=c1[nH]c(=O)n(C2CCCO2)cc1F` (stereo not given), the Potency result is “inactive”.

For the compound `CCNC(=O)Nc1ccc2ncc(Nc3ccc(C)cc3)nc2n1`, the Potency is 3720 nM (active).

As for `Cc1ccc(C(=O)Nc2cccc(C(F)(F)F)c2)cc1-c1ccc2nc(NCCN3CCOCC3)ncc2c1`, the Potency was 4690 nM (active).

As to `COc1ccc(-c2cc3c(C)nc(N)nc3n(C3CCC(OCCO)CC3)c2=O)cn1` (stereo not given), the Potency was 46.9 nM (active).

As to `c1cc(-c2cnn3cc(-c4ccc(OCCN5CCCCC5)cc4)cnc23)ccn1`, the Potency was 3320 nM (active).

As for `COc1cccc(Nc2c(C(N)=O)cnc3c(C)cc(S(=O)(=O)c4cccc(C(=O)N(C)C)c4)cc23)c1`, the Potency result was “inactive”.

Regarding `CC(C)Nc1cc(C(F)(F)F)cc2nc(NC(=O)c3cccnc3)nn12`, the Potency entry is “inactive”.

With `CC=CC1=C(C(=O)O)N2C(=O)[C@H](NC(=O)[C@H](N)c3ccc(O)cc3)[C@@H]2SC1`, the Potency entry is “inactive”.

On to `NCC(=O)Nc1ccc(-n2nc(C(F)(F)F)cc2-c2ccc3c(ccc4ccccc43)c2)cc1`, for which the Potency is 20900 nM (active).

With `CC(=O)SC[C@@H](C)C(=O)N1CCC[C@H]1C(=O)N[C@@H](Cc1ccccc1)C(=O)O`, the Potency result was “inactive”.

Turning to `CC(O)C1C(=O)N2C(C(=O)O)=C(SC3CNC(C(=O)N(C)C)C3)C(C)C12` (stereo not given), the Potency entry is “inactive”.
